This is an account of results in PubChem BioAssay AID493087 (The Scripps Research Institute Molecular Screening Center, 2011).

Screen size: about 340,000 compounds; about 240 (0.071%) were called active.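 How the source made its calls: active means activation above the mean of all tested compounds plus 3 SD, set per screening campaign (cut at about 17% in these data); inactive means the rest.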 Shown is part of a subset that was picked to be rich in actives.

The target of this assay is Insulin-degrading enzyme (Homo sapiens) (UniProt P14735). The assay can be described thus: human IDE activators in live cells, primary screen, fluorescence polarization, HEK cells, FAbeta-B substrate (AID 493087). The settings on record: FAbeta-B cleavage, at 5.96 µM, active compounds read high, 0% vehicle, 100% cell-free pure enzyme wells.
Sequence of Insulin-degrading enzyme (Homo sapiens) (P14735 whole entry, looked up): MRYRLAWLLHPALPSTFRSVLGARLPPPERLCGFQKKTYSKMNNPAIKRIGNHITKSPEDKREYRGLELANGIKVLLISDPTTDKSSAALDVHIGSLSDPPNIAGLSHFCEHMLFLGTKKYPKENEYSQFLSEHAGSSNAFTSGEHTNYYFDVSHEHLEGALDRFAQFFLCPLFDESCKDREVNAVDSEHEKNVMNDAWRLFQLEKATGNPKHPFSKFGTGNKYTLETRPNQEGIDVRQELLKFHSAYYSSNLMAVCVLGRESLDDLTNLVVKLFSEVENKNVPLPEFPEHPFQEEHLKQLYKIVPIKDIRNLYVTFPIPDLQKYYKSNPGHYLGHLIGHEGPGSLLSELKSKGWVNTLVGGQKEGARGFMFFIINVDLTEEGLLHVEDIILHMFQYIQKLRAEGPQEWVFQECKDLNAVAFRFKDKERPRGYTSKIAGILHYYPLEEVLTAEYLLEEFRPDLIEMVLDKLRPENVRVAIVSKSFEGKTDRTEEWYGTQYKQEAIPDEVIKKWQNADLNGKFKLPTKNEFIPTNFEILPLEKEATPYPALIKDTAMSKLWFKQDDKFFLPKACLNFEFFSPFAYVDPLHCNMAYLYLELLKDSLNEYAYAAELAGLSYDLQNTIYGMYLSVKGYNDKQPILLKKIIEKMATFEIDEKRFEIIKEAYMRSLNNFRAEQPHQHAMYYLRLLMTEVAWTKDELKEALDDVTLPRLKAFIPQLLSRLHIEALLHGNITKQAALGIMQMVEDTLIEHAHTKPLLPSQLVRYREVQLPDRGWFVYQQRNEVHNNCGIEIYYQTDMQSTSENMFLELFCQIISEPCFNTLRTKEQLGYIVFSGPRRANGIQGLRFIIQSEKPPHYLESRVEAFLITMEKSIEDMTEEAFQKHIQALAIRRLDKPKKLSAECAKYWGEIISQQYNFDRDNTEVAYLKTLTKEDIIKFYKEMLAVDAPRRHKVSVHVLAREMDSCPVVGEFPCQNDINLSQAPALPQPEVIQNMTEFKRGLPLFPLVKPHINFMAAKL
With `COc1ccc(CCNC(=O)CCNS(=O)(=O)c2cc(Br)cnc2N)cc1OC`, the activation was 3.78% (inactive).
The result for `Cc1cc(C)cc(NC(=O)NC2CCCCCCC2)c1` reads 0.99% (inactive).
The result for `COc1cccc(NC(=O)CC(c2ccc(OC(C)C)cc2)c2ccccc2OC)c1` (stereo not given) reads 5.55% (inactive); that for `CCC(=O)Nc1cccc(C2=NOC3(C2)C[C@@H](C(N)=O)N(C(=O)c2cc([N+](=O)[O-])cc([N+](=O)[O-])c2C)C3)c1` (stereo not given in full), 5.78% (inactive); that for `COC(=O)c1c(C)cc(O)c(C)c1O`, -0.29% (inactive).
The value for `Cc1cc(C)c(S(=O)(=O)Nc2c(C)n(C)n(-c3ccccc3)c2=O)cc1[N+](=O)[O-]` was 0.96% (inactive).
Regarding `CCCCSCCCNC(=O)C1CCC(CNS(=O)(=O)c2ccc(NC(C)=O)cc2)CC1` (stereo not given), the activation was -0.18% (inactive).
For `CC1CCN(C(=O)C2CCN(S(=O)(=O)N3CCC4(CC3)OCCO4)CC2)CC1`, the activation was 0.48% (inactive).
The result for `Oc1ccc2ccc3cccc[n+]3c2c1` reads 26.2% (active); that for `CCOc1ccc(N2C(=O)/C(=C/c3ccc(C)o3)N(C)C2=S)cc1`, 2.68% (inactive).
The result for `Oc1ccc(C2Nc3cccc4cccc(c34)N2)cc1` reads 19.4% (active).
The value for `N#C/C(=C/c1cccc([N+](=O)[O-])c1)c1nnc2n1CCCCC2` was 1.53% (inactive); that for `COC(=O)c1ccc(CNC(=O)Cn2cc(C)c(=O)[nH]c2=O)cc1` was 4.54% (inactive).
`Cc1cccc(C(=O)NC(=S)N2CCN(c3ccc([N+](=O)[O-])cc3)CC2)c1`: the activation is 7.97% (inactive).
The result for `CCn1c(=O)c([N+](=O)[O-])c(NCc2ccc3c(c2)OCO3)c2ccccc21` reads 23.5% (active); that for `CCN(CC)CCCC(C)n1c2nc(=O)[nH]c(=O)c-2nc2cc(Cl)ccc21` (stereo not given), 75.3% (active); that for `CCCC[C@@H]1CN=C(N)N1CCc1cc(C(F)(F)F)cc(C(F)(F)F)c1`, 5.76% (inactive).
Turning to `CCOC(=O)/C=C/c1ccc(C(F)(F)F)cc1S(=O)(=O)NC(C)(C)C`, the activation was -1.81% (inactive).
The value for `Cn1c(N)c(C(=O)COC(=O)/C=C/c2cccc(C(F)(F)F)c2)c(=O)n(C)c1=O` was 4.24% (inactive); that for `CCOC(=O)C1(CCOc2ccccc2)CCN(Cc2cc(OC)cc(OC)c2)CC1` was -1.76% (inactive); that for `O=C1CCC[C@@H]2CC(N3CCCCC3)C[C@@H]3CCN1[C@H]23` (stereo not given in full) was 3.58% (inactive).
The result for `COc1cc2c3c(c1)/C(=C1/SC(=S)NC1=O)C(=O)N3C(C)(C)C=C2C` reads 3.91% (inactive); that for `O=S(=O)(c1ccc2ccccc2c1)N1CCN(S(=O)(=O)N2CCOCC2)CC1`, -4.09% (inactive).
Consider `CCOC(=O)C1(CC2CCCCO2)CCN(Cc2nc(-c3cccs3)oc2C)CC1` (stereo not given), for which the activation was -1.12% (inactive).
On to `O=S(=O)(Nc1ccc2ccccc2c1)N1CCCCC1`, for which the activation is 1.85% (inactive).
